Experimental data reported in PubChem BioAssay (Tox21).
Inconclusive results are not listed. The source made the active and inactive calls. Unless noted, calls come from the whole dose curve; as a rule, active = well fitted curve in the direction sought with a large enough effect in the repeat runs; inconclusive = weak or mixed curves; inactive = flat fitted curve, though single readings scatter.

Columns and labels:
[1] = qHTS assay to test for compound auto fluorescence at 535 nm (green) in HEK293 cells (AID 720680)
[2] = qHTS assay to test for compound auto fluorescence at 460 nm (blue) in HEK293 cell free culture (AID 720681)
Method in brief: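 Compounds were added to cell-free DMEM with 10% FBS and fluorescence read directly. The blue channel used 405 nm excitation and 460 nm emission, with triamterene as the reference fluorophore.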

[3] = qHTS assay to test for compound auto fluorescence at 535 nm (green) in HEK293 cell free culture (AID 720682)
Method in brief: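 Green-channel intensity (Ex/Em 485/535 nm) was recorded from compound-treated wells containing only DMEM with 10% FBS. Fluorescein provided the equivalency standard.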

[4] = qHTS assay to test for compound auto fluorescence at 590 nm (red) in HEK293 cell free culture (AID 720683)
Method in brief: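 Cell-free wells of DMEM with 10% FBS received compound, and intrinsic fluorescence was read at excitation/emission 540/590 nm. Values expressed as equivalence to Rose Bengal sodium.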

[5] = qHTS assay to test for compound auto fluorescence at 590 nm (red) in HepG2 cell free culture (AID 720684)
Method in brief: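 Compound was pinned into wells holding MEM with 10% FBS and no cells, and red fluorescence was read at Ex/Em 540/590 nm. Signal is expressed as auto fluorescence equivalency relative to Rose Bengal sodium.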

[6] = qHTS assay to test for compound auto fluorescence at 460 nm (blue) in HepG2 cell free culture (AID 720685)
Method in brief: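 Compound (23 nL) or DMSO pinned into cell-free MEM with 10% FBS; blue fluorescence read at 405/460 nm excitation/emission, expressed as auto-fluorescence equivalency to triamterene.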

[7] = qHTS assay to test for compound auto fluorescence at 535 nm (green) in HepG2 cell free culture (AID 720686)
[8] = qHTS assay to test for compound auto fluorescence at 460 nm (blue) in HepG2 cells (AID 720687)
Method in brief: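 HepG2 cells in MEM with 10% FBS, attached overnight at 37 C, were exposed to compound or DMSO for 1 hr at 37 C, 5% CO2. Blue fluorescence was read at 405/460 nm, with triamterene as reference fluorophore.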

[9] = biological target: Glucocorticoid receptor (Homo sapiens) (UniProt P04150); assay: qHTS assay to identify small molecule antagonists of the glucocorticoid receptor (GR) signaling pathway (AID 720692; active = well fitted inhibition curve with a large enough effect in the signal ratio in the repeat runs, not every such curve was filed as active; the % refers to the signal ratio)
Method in brief: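 Cells plated, rested 4 h at 37 C/5% CO2; compounds in DMSO pin-transferred; dexamethasone added to 5 nM final; 18 h at 37 C; B/G FRET substrate added, 2 h room temperature; fluorescence measured.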

[10] = biological target: Glucocorticoid receptor (Homo sapiens) (UniProt P04150); assay: qHTS assay to identify small molecule agonists of the glucocorticoid receptor (GR) signaling pathway (AID 720691; active = well fitted activation curve with a large enough effect in the signal ratio in the repeat runs, not every such curve was filed as active; the % refers to the signal ratio)
Method in brief: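 Agonist mode in a HeLa line carrying a GRE-controlled beta-lactamase reporter. Compounds act for 18 h at 37 C before a 2 h room-temperature FRET substrate step and fluorescence reading.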

Measured: Potency

Sequence of Glucocorticoid receptor (Homo sapiens) (P04150 whole entry, looked up): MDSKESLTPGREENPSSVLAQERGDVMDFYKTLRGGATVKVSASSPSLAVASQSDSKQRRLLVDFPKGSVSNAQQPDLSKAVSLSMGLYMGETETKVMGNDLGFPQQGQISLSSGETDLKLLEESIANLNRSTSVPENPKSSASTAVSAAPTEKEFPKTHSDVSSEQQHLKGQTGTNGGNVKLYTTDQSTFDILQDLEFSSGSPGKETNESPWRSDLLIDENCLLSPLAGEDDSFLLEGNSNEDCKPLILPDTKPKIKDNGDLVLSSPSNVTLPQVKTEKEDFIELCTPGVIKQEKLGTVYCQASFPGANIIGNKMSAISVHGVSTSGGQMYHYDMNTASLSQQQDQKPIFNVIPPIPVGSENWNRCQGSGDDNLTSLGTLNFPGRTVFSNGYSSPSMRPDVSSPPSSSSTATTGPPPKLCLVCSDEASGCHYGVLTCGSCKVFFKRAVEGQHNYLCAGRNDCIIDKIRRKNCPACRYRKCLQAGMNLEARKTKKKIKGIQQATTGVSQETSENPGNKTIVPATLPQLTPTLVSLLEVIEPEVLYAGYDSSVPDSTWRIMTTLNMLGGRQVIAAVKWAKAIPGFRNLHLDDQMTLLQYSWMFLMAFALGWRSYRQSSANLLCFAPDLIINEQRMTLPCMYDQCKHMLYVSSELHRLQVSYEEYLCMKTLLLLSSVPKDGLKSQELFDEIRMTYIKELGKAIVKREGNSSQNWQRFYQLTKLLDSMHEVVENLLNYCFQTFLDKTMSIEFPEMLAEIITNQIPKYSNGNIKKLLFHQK

Nc1cnn(-c2ccccc2)c(=O)c1Cl
not listed: [10]
inactive: all other assays above

CC(=O)C(Cl)Cl
not listed: [7] | [10]
inactive: all other assays above

COc1cccc(C(=O)NN(C(=O)c2cc(C)cc(C)c2)C(C)(C)C)c1C
not listed: [7] | [9] | [10]
inactive: all other assays above

CCOP(=S)(OCC)SCSc1ccc(Cl)cc1
not listed: [7]
inactive: all other assays above

O=CNC(N1CCN(C(NC=O)C(Cl)(Cl)Cl)CC1)C(Cl)(Cl)Cl (stereo not given)
not listed: [7] | [10]
inactive: all other assays above

ClC(Cl)Br
not listed: [7] | [9]
inactive: all other assays above

Nc1cc2c3c(c1)C(c1ccccc1)=N[C@@H](NC(=O)c1cccnc1)C(=O)N3CC2
not listed: [7]
inactive: all other assays above

CC(=O)[C@H]1CC[C@H]2[C@@H]3CC[C@H]4C[C@H](O)CC[C@]4(C)[C@H]3C(=O)C[C@]12C
not listed: [7] | [9] | [10]
inactive: all other assays above

O=C(Oc1ccc(Br)cc1)N1CCN2CCC1CC2
not listed: [7]
inactive: all other assays above

CNC(=O)O/N=C(\C)SC
not listed: [7]
inactive: all other assays above

CC(=O)CCc1ccc2c(c1)OCO2
not listed: [5] | [9] | [10]
inactive: all other assays above

Cc1ccccc1CO[C@@H]1C[C@@]2(C(C)C)CC[C@]1(C)O2
not listed: [5] | [9] | [10]
inactive: all other assays above

CC1CCCCC1NC(=O)Nc1ccccc1 (stereo not given)
not listed: [7] | [10]
inactive: all other assays above
